Data as given in PubChem BioAssay AID1159580 (chemical genetic matrix, 2015).
Among all 5,500 compounds or so, about 2,000 (36%) were called active. Roughly 18% stayed inconclusive and do not appear here. No stated cut-off is given here; in the data, active means normalized growth mostly below about 0.91 (no sharp cut-off); inconclusive means no clear call, values can overlap the other calls; inactive means mostly above about 0.92. Some of the results follow.

Experiment: chemical genetic growth profiling, strain panel (AID 1159580);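 further: tested at 20 µM; growth read once vehicle control cultures reached saturation at 30 °C; 1 = growth at the plate median or of vehicle wells; lower values mean less growth of the strain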
Settings: S. cerevisiae deletion strains, growth OD

Measured: normalized growth

C=C(C)C1CC=C(C(=O)O)CC1 (centres undefined)
inactive: locus YAL013W, strain DEP1, active compounds read low 1.01 | locus YAL040C, strain CLN3, active compounds read low 0.991 | locus YCL061C, strain MRC1 (second series), active compounds read low 1.01 | locus YDR150W, strain NUM1, active compounds read low 0.986 | locus YDR363W, strain ESC2, active compounds read low 0.961 | locus YER002W, strain NOP16, active compounds read low 1.02 | locus YGR229C, strain SMI1, active compounds read low 0.978 | locus YMR263W, strain SAP30, active compounds read low 0.997 | locus YMR307W, strain GAS1, active compounds read low 0.996 | locus YNL175C, strain NOP13, active compounds read low 1.01 | locus YNL197C, strain WHI3, active compounds read low 1 | locus YNL224C, strain SQS1, active compounds read low 1.01 | locus YOR083W, strain WHI5 (second series), active compounds read low 0.961 | locus YPL241C, strain CIN2, active compounds read low 1

C=C(C)C1CC=C(CO)CC1 (centres undefined)
active: locus YDR195W, strain ref2 0.809 | locus YER155C, strain BEM2 (second series), active compounds read low 0.793
inactive: locus YAL021C, strain ccr4, active compounds read low 0.983 | locus YAL026C, strain drs2, active compounds read low 0.978 | locus YAL030W, strain snc1, active compounds read low 0.973 | locus YBL061C, strain skt5, active compounds read low 0.991 | locus YBR009C, strain hhf1, active compounds read low 0.994 | locus YBR023C, strain chs3, active compounds read low 0.981 | locus YBR171W, strain sec66, active compounds read low 0.95 | locus YBR231C, strain swc5, active compounds read low 0.975 | locus YBR279W, strain paf1, active compounds read low 0.983 | locus YCL011C, strain gbp2, active compounds read low 0.963 | locus YCL016C, strain dcc1, active compounds read low 0.983 | locus YCL061C, strain MRC1, active compounds read low 0.978 | locus YCL069W, strain vba3, active compounds read low 0.948 | locus YCR088W, strain abp1, active compounds read low 0.963 | locus YDL005C, strain med2, active compounds read low 0.961 | locus YDL040C, strain nat1, active compounds read low 0.959 | locus YDR001C, strain nth1, active compounds read low 0.963 | locus YDR069C, strain doa4, active compounds read low 0.978 | locus YDR137W, strain rgp1, active compounds read low 0.941 | locus YDR159W, strain sac3, active compounds read low 0.943 | locus YDR297W, strain sur2, active compounds read low 0.975 | locus YDR334W, strain swr1, active compounds read low 0.938 | locus YDR335W, strain msn5, active compounds read low 0.965 | locus YDR392W, strain spt3, active compounds read low 0.844 | locus YEL003W, strain gim4, active compounds read low 0.976 | locus YEL037C, strain rad23, active compounds read low 0.955 | locus YEL061C, strain CIN8 (second series), active compounds read low 0.946 | locus YER015W, strain faa2, active compounds read low 0.976 | locus YER016W, strain bim1, active compounds read low 0.969 | locus YER111C, strain swi4, active compounds read low 0.963 | locus YFR010W, strain ubp6, active compounds read low 0.98 | locus YGL167C, strain pmr1, active compounds read low 0.96 | locus YGL173C, strain kem1, active compounds read low 0.955 | locus YGL227W, strain vid30, active compounds read low 0.965 | locus YGL240W, strain doc1, active compounds read low 0.954 | locus YGL253W, strain hxk2, active compounds read low 0.983 | locus YHR013C, strain ard1, active compounds read low 0.982 | locus YHR027C, strain rpn1, active compounds read low 0.976 | locus YHR030C, strain SLT2, active compounds read low 1.06 | locus YHR079C, strain IRE1, active compounds read low 1.05 | locus YHR142W, strain chs7, active compounds read low 0.995 | locus YJL092W, strain hpr5, active compounds read low 0.938 | locus YJL095W, strain BCK1 (second series), active compounds read low 0.97 | locus YJL095W, strain BCK1, active compounds read low 1.02 | locus YJL115W, strain asf1, active compounds read low 0.953 | locus YJL129C, strain trk1, active compounds read low 0.923 | locus YJL154C, strain vps35, active compounds read low 0.962 | locus YJL164C, strain tpk1, active compounds read low 0.987 | locus YJL166W, strain qcr8, active compounds read low 0.972 | locus YJL187C, strain SWE1, active compounds read low 0.968 | locus YJR066W, strain TOR1, active compounds read low 0.997 | locus YKL160W, strain elf1, active compounds read low 0.978 | locus YKR026C, strain gcn3, active compounds read low 0.972 | locus YKR091W, strain srl3, active compounds read low 0.953 | locus YLL001W, strain dnm1, active compounds read low 0.988 | locus YLL026W, active compounds read low 0.976 | locus YLL041C, strain sdh2, active compounds read low 0.971 | locus YLR027C, strain aat2, active compounds read low 0.993 | locus YLR113W, strain HOG1, active compounds read low 1.01 | locus YLR221C, strain rsa3, active compounds read low 1.01 | locus YLR258W, strain gsy2, active compounds read low 0.979 | locus YLR262C, strain YPT6 (second series), active compounds read low 0.954 | locus YLR320W, strain mms22, active compounds read low 0.983 | locus YLR342W, strain FKS1, active compounds read low 0.967 | locus YLR357W, strain rsc2, active compounds read low 0.92 | locus YLR370C, strain arc18, active compounds read low 0.938 | locus YLR384C, strain iki3, active compounds read low 0.958 | locus YML120C, strain ndi1, active compounds read low 0.974 | locus YMR058W, strain fet3, active compounds read low 0.968 | locus YMR125W, strain sto1, active compounds read low 0.931 | locus YMR129W, active compounds read low 0.955 | locus YMR205C, strain PFK2, active compounds read low 0.956 | locus YMR231W, strain pep5, active compounds read low 0.971 | locus YNL071W, strain lat1, active compounds read low 0.953 | locus YNL183C, strain NPR1, active compounds read low 0.947 | locus YNL209W, strain ssb2, active compounds read low 0.968 | locus YNL248C, strain rpa49, active compounds read low 0.932 | locus YNL322C, strain KRE1 (second series), active compounds read low 0.948 | locus YNR049C, strain mso1, active compounds read low 0.951 | locus YOR001W, strain rrp6, active compounds read low 0.969 | locus YOR070C, strain gyp1, active compounds read low 0.97 | locus YOR080W, strain dia2, active compounds read low 0.951 | locus YOR083W, strain WHI5, active compounds read low 0.994 | locus YOR106W, strain vam3, active compounds read low 0.989 | locus YOR231W, strain MKK1, active compounds read low 1.05 | locus YOR265W, strain rbl2, active compounds read low 0.968 | locus YOR270C, strain vph1, active compounds read low 0.949 | locus YOR290C, strain snf2, active compounds read low 0.96 | locus YPL051W, strain arl3, active compounds read low 0.99 | locus YPL078C, strain atp4, active compounds read low 0.979 | locus YPL106C, strain sse1, active compounds read low 0.945 | locus YPL240C, strain hsp82, active compounds read low 0.959 | locus YPL256C, strain CLN2, active compounds read low 1.04
